In the supplement of paper PMC11732987, “Enantioselective OTUD7B fragment discovery through chemoproteomics screening and high-throughput optimisation” (Communications Chemistry, 2025):

Assays:
Assay in all cases: log2 ratio of Biotin-Ahx-Ub-VS probe labelling (fragment/DMSO); higher = less target engagement (more negative = stronger competition), active = hit call of the paper (q ≤ 0.05, log2 ratio ≤ -1)
Conditions in all cases: compound concentration: 200 uM; treatment time: 3 h
[1] = target: T1, USP19 (UniProt O94966)
T1 sequence (whole entry): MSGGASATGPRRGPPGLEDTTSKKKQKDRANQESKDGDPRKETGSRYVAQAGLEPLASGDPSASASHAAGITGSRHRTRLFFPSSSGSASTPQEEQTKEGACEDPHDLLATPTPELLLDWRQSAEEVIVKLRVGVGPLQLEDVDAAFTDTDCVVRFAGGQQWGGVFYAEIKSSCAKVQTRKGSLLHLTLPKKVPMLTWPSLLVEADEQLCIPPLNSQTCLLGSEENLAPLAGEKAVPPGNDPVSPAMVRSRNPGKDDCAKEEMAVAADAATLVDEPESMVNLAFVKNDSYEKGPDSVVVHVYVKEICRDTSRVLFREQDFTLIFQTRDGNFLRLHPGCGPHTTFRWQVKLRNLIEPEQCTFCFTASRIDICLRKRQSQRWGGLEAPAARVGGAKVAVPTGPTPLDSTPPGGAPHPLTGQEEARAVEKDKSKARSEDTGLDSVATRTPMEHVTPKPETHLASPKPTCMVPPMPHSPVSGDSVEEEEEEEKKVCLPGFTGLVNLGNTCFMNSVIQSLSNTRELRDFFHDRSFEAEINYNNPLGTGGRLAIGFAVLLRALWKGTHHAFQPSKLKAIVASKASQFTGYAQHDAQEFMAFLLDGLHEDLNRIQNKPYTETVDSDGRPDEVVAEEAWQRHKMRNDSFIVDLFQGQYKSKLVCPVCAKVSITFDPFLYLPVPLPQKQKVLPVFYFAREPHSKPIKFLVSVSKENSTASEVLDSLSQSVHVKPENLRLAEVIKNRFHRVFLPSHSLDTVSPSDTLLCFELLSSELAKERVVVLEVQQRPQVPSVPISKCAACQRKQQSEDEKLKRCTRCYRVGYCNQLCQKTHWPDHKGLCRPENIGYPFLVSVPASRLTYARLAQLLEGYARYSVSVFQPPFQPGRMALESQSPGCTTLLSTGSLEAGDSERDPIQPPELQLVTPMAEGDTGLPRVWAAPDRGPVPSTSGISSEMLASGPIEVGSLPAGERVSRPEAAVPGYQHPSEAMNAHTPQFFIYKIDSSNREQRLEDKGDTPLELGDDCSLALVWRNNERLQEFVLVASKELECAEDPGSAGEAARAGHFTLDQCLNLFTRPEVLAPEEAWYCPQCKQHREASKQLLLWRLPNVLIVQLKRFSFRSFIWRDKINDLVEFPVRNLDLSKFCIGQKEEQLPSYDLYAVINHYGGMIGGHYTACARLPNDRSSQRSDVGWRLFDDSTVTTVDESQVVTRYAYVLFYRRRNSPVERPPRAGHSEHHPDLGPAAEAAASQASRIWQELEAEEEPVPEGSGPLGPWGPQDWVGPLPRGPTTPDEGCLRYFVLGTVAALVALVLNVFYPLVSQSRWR
Summary of the method: (§1)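 HEK293T lysate in Tris/CHAPS/IGEPAL buffer with protease inhibitors (495 µg per sample) was given fragment at 200 µM or vehicle for 3 h, in triplicate. It then received Biotin-Ahx-Ub-VS at 0.5 µM final for 1 h. Labelled DUBs were NeutrAvidin-enriched, digested with LysC and trypsin, and run by diaPASEF LC-MS/MS. Values are average log2 fragment/vehicle ratios by unpaired t-test on global-median-normalised Spectronaut quantities of proteins with ≥2 unique peptides.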

[2] = target: USP24 (UniProt Q9UPU5)
USP24, sequence (Q9UPU5 whole entry): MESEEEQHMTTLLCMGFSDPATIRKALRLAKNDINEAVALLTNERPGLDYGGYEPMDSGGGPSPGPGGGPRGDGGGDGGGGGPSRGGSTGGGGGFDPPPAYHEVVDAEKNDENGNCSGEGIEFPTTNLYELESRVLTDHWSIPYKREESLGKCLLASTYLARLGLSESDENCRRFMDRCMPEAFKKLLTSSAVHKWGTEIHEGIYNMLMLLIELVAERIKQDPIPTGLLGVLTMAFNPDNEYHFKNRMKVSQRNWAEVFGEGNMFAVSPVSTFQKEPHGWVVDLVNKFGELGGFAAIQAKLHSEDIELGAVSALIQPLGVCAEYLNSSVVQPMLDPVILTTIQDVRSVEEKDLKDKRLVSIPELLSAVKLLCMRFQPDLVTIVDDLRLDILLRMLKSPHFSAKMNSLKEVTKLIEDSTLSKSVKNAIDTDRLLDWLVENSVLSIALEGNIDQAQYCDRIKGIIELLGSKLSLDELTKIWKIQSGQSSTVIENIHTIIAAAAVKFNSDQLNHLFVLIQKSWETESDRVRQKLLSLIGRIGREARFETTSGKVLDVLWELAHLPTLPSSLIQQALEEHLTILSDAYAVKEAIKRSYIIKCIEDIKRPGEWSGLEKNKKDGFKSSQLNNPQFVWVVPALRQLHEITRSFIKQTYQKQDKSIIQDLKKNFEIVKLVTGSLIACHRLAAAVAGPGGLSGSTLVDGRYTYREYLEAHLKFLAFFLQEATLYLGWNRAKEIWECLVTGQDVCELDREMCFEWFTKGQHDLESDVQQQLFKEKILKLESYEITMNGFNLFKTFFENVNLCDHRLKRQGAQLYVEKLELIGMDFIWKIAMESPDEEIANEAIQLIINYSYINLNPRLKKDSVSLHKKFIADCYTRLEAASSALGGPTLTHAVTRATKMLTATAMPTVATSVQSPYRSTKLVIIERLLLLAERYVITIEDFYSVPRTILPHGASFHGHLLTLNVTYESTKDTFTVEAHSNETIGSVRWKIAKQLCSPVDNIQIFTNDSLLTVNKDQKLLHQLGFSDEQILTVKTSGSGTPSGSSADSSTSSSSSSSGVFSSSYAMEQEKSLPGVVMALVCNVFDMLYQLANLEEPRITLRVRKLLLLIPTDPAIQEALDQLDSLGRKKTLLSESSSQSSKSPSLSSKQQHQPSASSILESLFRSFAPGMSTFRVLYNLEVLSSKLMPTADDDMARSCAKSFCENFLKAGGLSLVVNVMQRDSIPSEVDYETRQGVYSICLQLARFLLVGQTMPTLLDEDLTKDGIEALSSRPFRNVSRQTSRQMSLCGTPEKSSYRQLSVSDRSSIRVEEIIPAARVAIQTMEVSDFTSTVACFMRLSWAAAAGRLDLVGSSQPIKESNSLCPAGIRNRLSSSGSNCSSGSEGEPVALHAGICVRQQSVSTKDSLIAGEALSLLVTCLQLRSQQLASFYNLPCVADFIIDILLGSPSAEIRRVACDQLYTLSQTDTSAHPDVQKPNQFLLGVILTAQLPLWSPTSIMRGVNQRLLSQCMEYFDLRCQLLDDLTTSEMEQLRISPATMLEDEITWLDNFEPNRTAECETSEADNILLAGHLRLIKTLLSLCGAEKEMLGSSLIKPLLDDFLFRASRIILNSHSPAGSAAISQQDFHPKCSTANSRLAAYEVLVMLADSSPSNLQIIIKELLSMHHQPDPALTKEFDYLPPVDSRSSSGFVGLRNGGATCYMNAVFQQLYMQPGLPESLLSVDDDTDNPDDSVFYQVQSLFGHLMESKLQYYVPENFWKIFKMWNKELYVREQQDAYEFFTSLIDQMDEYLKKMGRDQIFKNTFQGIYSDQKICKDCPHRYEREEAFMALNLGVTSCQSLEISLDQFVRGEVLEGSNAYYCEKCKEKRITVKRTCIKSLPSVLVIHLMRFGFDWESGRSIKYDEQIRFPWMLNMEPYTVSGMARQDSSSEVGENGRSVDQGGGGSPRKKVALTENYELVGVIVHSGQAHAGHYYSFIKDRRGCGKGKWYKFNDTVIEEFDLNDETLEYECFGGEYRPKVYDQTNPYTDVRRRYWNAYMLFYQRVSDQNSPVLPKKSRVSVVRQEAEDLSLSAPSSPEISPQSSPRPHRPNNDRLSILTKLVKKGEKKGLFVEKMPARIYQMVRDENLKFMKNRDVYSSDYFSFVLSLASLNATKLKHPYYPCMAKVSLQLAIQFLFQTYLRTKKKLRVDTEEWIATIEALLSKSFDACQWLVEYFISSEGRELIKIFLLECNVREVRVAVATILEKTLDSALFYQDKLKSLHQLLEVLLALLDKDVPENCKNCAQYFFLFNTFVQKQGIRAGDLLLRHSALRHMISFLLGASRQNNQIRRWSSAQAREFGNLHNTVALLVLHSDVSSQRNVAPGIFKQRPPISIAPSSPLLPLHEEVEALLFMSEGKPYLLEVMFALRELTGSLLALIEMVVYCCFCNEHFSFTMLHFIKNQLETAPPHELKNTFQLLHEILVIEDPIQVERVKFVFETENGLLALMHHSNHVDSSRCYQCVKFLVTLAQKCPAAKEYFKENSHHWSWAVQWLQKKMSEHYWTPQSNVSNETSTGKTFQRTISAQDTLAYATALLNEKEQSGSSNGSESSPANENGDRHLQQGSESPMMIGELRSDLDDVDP
Summary of the method: as §1

[3] = target: T2, USP25 (UniProt Q9UHP3)
T2 sequence (whole entry): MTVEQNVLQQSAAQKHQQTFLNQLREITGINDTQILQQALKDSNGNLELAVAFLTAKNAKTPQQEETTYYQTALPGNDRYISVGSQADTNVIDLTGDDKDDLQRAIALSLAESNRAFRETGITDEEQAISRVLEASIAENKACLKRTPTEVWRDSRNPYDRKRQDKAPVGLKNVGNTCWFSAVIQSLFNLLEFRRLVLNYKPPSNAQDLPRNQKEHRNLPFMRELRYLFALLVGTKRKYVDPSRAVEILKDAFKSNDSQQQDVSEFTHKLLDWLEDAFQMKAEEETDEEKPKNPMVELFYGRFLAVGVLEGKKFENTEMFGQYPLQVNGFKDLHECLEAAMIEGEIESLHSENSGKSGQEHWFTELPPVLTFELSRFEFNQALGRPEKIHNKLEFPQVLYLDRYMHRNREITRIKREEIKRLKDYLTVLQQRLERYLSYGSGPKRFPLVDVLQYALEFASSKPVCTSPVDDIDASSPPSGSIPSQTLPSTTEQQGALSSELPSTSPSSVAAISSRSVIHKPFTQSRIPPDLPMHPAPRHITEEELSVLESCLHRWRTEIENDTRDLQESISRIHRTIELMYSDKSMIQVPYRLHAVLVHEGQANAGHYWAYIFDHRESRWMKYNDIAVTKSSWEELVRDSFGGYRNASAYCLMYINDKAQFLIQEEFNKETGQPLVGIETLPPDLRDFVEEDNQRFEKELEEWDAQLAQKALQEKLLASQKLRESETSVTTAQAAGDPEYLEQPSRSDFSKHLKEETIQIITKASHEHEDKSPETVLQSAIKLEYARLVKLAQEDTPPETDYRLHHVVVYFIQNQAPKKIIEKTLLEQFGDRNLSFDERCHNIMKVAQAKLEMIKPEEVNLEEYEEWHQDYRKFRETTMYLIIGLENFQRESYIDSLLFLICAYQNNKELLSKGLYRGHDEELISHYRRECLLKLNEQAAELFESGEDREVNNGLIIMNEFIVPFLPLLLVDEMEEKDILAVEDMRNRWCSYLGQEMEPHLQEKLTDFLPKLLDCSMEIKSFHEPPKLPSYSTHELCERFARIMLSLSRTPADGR
Summary of the method: as §1

[4] = target: T3, USP28 (UniProt Q96RU2)
T3 sequence (whole entry): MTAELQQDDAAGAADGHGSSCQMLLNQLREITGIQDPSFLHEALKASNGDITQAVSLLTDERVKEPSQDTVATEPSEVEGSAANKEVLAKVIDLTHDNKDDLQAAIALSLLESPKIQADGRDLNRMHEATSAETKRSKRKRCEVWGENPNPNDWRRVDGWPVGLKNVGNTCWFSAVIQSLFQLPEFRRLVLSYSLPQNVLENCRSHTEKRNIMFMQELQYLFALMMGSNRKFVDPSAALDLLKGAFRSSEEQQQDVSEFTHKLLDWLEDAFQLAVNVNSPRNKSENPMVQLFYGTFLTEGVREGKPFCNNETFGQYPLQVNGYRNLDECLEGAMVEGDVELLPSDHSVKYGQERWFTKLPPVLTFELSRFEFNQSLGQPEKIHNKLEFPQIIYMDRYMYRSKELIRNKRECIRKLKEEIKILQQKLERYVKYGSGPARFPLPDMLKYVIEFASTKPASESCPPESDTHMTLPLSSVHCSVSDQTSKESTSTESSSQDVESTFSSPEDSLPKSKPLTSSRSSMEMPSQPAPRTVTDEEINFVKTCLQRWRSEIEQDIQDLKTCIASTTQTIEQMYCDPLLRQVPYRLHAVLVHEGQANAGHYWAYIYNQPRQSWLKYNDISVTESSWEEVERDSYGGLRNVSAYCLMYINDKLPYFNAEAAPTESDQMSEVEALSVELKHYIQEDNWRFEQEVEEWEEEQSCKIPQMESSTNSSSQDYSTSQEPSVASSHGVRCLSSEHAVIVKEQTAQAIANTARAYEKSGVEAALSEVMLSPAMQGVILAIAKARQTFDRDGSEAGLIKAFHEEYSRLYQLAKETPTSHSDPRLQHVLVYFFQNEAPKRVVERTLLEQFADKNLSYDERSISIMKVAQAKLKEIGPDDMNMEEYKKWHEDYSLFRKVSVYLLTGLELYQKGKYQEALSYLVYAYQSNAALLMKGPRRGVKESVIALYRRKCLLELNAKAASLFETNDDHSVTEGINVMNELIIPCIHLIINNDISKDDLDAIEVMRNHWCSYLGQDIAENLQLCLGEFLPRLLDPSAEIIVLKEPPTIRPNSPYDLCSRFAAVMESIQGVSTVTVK
Summary of the method: as §1

Measured: log2 ratio of Biotin-Ahx-Ub-VS probe labelling

Cc1cccc(N(CCC#N)C(=O)CCl)c1C
inactive: [1] 0.16 | [2] -0.0767 | [3] 0.00615 | [4] -0.253
